Measured values: PubChem BioAssay (NCI)
Compounds without any hit were thinned out: in the full panel of roughly 83,000, 20% have a hit.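 Activity criterion: percent growth below 10, measured after cells in 96-well plates were exposed to a single compound concentration for 48 hours.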

Key:
Test in all cases: NCI-60 one-dose screen, 48 h (100 = growth as untreated, 0 = no growth, -100 = all killed)
[1] = tested on: A549/ATCC NSCLC; details: 10 µM unless noted
[2] = tested on: DU-145 prostate; details: 10 µM unless noted
[3] = tested on: K-562 leukemia; details: 10 µM unless noted
[4] = tested on: RXF 393 renal; details: 10 µM unless noted
[5] = tested on: UACC-257 melanoma; details: 10 µM unless noted
[6] = tested on: HT29 colon; details: 10 µM unless noted
[7] = tested on: SNB-75 CNS; details: 10 µM unless noted
[8] = tested on: PC-3 prostate; details: 10 µM unless noted
[9] = tested on: SK-MEL-5 melanoma; details: 10 µM unless noted
[10] = tested on: UACC-62 melanoma; details: 10 µM unless noted
[11] = tested on: SK-MEL-2 melanoma; details: 10 µM unless noted
[12] = tested on: ACHN renal; details: 10 µM unless noted
[13] = tested on: A498 renal; details: 10 µM unless noted
[14] = tested on: HL-60(TB) leukemia; details: 10 µM unless noted
[15] = tested on: MOLT-4 leukemia; details: 10 µM
[16] = tested on: OVCAR-8 ovarian; details: 10 µM unless noted
[17] = tested on: OVCAR-5 ovarian; details: 10 µM unless noted
[18] = tested on: HS 578T breast; details: 10 µM unless noted
[19] = tested on: NCI/ADR-RES ovarian; details: 10 µM unless noted
[20] = tested on: T-47D breast; details: 10 µM unless noted

Measured: growth

Nc1c(Br)cc2c3c(cccc13)-c1ccccc1-2
inactive: [1] 77.2% | [2] 70% | [3] 38.3% | [4] 80.2% | [5] 88.4% | [6] 103% | [7] 60.9% | [8] 47.4% | [9] 84.8% | [10] 81.2% | [11] 64.4% | [12] 75.7% | [13] 70.5% | [14] 82.7% | [15] 53.8% | [16] 70.9% | [17] 76.8% | [18] 50% | [19] 83.4% | [20] 38.6%

CC(C)(NC(=O)c1nn(CCCCCF)c2ccccc12)c1ccccc1
inactive: [1] 76.4% | [2] 102% | [3] 89.8% | [4] 112% | [5] 77% | [6] 81.9% | [7] 88.5% | [8] 65% | [9] 90.3% | [10] 75.4% | [11] 87% | [13] 94.8% | [14] 88.3% | [15] 71.9% | [16] 83.5% | [17] 103% | [18] 96.6% | [19] 92.8% | [20] 75.4%

COc1ccccc1N1CCN(CCc2c[nH]c3cc4c(cc23)OCO4)CC1
inactive: [2] 103% | [3] 76.3% | [4] 75.8% | [5] 56.7% | [6] 44.2% | [7] 91.6% | [8] 58.4% | [9] 74.8% | [10] 69.2% | [11] 57.6% | [12] 77.7% | [13] 108% | [14] 64.8% | [15] 84.7% | [16] 88.4% | [17] 60.2% | [18] 69.5% | [19] 86% | [20] 83.1%
